Measurements taken from the antibiotic and cytotoxicity screens of Wong et al. (2023).
In all, about 39,000 compounds went through this assay and about 1,500 (3.8%) were called active. The entries come from a sample that favours actives as a whole.

What follows are compounds tested on HSkMC (human skeletal muscle cells) (assay: cytotoxicity call (relative viability < 0.9)). Details: 10 µM.

| Structure (SMILES) | cytotoxicity call |
| --- | --- |
| C[C@@H]1CN([C@H](C)CO)C(=O)c2cccc(NC(=O)Nc3cccc4ccccc34)c2O[C@H]1CN(C)C(=O)Nc1cccc2ccccc12 | active |
| C[C@H](CO)N1C[C@H](C)[C@H](CN(C)C(=O)Nc2ccc(C(F)(F)F)cc2)OCCCC[C@H](C)Oc2ccc(NC(=O)c3ccccc3)cc2C1=O | inactive |
| CC/1=C(CCC(=O)O)/C/2=C/c3[nH]c(c(c3CCC(=O)O)C)/C=C/3\N=C(/C=C/4\N=C(\C=C1/N2)C(=C4C)C=C)C(=C3C)C=C | inactive |
| COc1ccc(CN(C)C[C@@H]2Oc3ccc(NC(=O)Nc4ccc(C(F)(F)F)cc4)cc3C(=O)N([C@H](C)CO)C[C@H]2C)cc1 | active |
| CC(=O)OC1CCC2(C)C(CC(OC(C)=O)C3(C)C2CCC2(C)C(c4ccoc4)OC(=O)C4OC423)C1(C)C (stereo not drawn) [3beta-ACETOXYDEOXODIHYDROGEDUNIN ] | inactive |
| C[C@@H]1CCCCO[C@H](CN(C)Cc2ccc3c(c2)OCO3)[C@@H](C)CN([C@H](C)CO)C(=O)c2cc(NC(=O)Nc3ccc(C(F)(F)F)cc3)ccc2O1 | active |
| Cc1cc(C(=O)Nc2cccc3c2O[C@H](CN(C)C(=O)Nc2ccc4c(c2)OCO4)[C@@H](C)CN([C@H](C)CO)C3=O)n(C)n1 | inactive |
| CC(=O)N(C)C1(c2ccccc2)CCN(CCC[C@]2(c3ccc(Cl)c(Cl)c3)CCCN(C(=O)c3ccccc3)C2)CC1 | active |
| CC(C)NC(=O)Nc1cccc2c1O[C@@H](CN(C)S(=O)(=O)c1cccs1)[C@@H](C)CN([C@@H](C)CO)C2=O | inactive |
| COc1ccc(NC(=O)N(C)C[C@H]2OCCCC[C@@H](C)Oc3ccc(NC(=O)NC(C)C)cc3C(=O)N([C@H](C)CO)C[C@@H]2C)cc1 | inactive |
| O=C(CN1CCOCC1)N[C@H]1CC[C@H](CCNC(=O)C2CCCCC2)O[C@H]1CO | inactive |
| Cc1noc(C)c1NC(=O)N(C)C[C@H]1OCCCC[C@@H](C)Oc2ccc(NS(=O)(=O)c3ccccc3)cc2C(=O)N([C@H](C)CO)C[C@H]1C | inactive |
| C[C@@H]1CN([C@@H](C)CO)C(=O)Cc2cc(NC(=O)Nc3ccc(F)cc3)ccc2O[C@H]1CN(C)Cc1ccc(C(F)(F)F)cc1 | inactive |
| COC(=O)c1c(CC[C@@H](CO)NC(=O)N[C@H](Cn2cc(-c3ccccc3C)nn2)C(C)C)oc(C(C)=O)c1C(=O)OC | inactive |
| CCS(=O)(=O)N1C[C@]2(CN(C2)C(=O)Nc2ccc3c(c2)OCO3)c2c(n(c3cc(ccc23)OC)C)[C@H]1CO | inactive |
| C[C@@H]1CCCCO[C@H](CN(C)S(=O)(=O)c2ccccc2)[C@H](C)CN([C@@H](C)CO)C(=O)c2cc(NC(=O)Nc3cccc4ccccc34)ccc2O1 | inactive |
| CC(C)(C)NCCCCOc1ccc(Cl)cc1C(C)(C)C | inactive |
| Cc1noc(C)c1NC(=O)Nc1cccc2c1O[C@H](CN(C)Cc1ccc(Oc3ccccc3)cc1)[C@@H](C)CN([C@H](C)CO)C2=O | inactive |
| O=C1CN(S(=O)(=O)Cc2ccccc2)C[C@H]2[C@@H](c3ccc(C#Cc4ccc(F)cc4)cc3)[C@@H](CO)N12 | inactive |

| Structure (SMILES) | cytotoxicity call |
| --- | --- |
| C=CCNC(=O)[C@H]1[C@@H]2C(=O)O[C@@H](c3ccccc3)[C@@H](c3ccccc3)N2[C@@H](c2ccc(OCCO)cc2)[C@]12C(=O)Nc1ccc(C#CC3=CCCCC3)cc12 | inactive |
| CO[C@H]1CN(C)C(=O)c2ccc(NC(C)=O)cc2OC[C@@H](C)N(S(=O)(=O)c2cn(C)cn2)C[C@@H]1C | inactive |
| COc1ccc(NC(=O)N(C)C[C@H]2OCCCC[C@H](C)Oc3ccc(NC(=O)Nc4ccc(C(F)(F)F)cc4)cc3C(=O)N([C@@H](C)CO)C[C@@H]2C)cc1 | inactive |
| Cc1ccc(-c2ccc3c(c2)O[C@@H](CN(C)C(=O)NC(C)C)[C@H](C)CN([C@H](C)CO)S3(=O)=O)cc1 | inactive |
| C[C@@H]1CCCCO[C@@H](CN(C)S(=O)(=O)c2cccs2)[C@H](C)CN([C@@H](C)CO)C(=O)c2cc(NC(=O)Nc3ccc(F)cc3)ccc2O1 | inactive |
| COc1ccc(NC(=O)CSC2=NC(C)=C(C(=O)Nc3nc4ccccc4s3)[C@H](c3ccco3)C2C#N)cc1 (some centres not stated) | inactive |
| C[C@@H]1CN([C@@H](C)CO)C(=O)c2cc(NC(=O)Nc3cccc4ccccc34)ccc2O[C@@H]1CN(C)C(=O)Nc1ccc(F)cc1 | inactive |
| C[C@@H]1CN([C@H](C)CO)C(=O)c2cccc(NC(=O)NC3CCCCC3)c2O[C@H]1CN(C)C(=O)Nc1ccc(C(F)(F)F)cc1 | inactive |
| COC1=C(OC)C(=O)C(CCCCCCCCCCO)=C(C)C1=O | active |
| C[C@@H]1CN([C@@H](C)CO)C(=O)Cc2cc(NC(=O)Cc3ccccc3)ccc2O[C@@H]1CN(C)Cc1ccc(C(F)(F)F)cc1 | active |
| C[C@@H]1CN([C@@H](C)CO)C(=O)c2cccc(NC(=O)Nc3ccc(C(F)(F)F)cc3)c2O[C@@H]1CN(C)Cc1ccc(Oc2ccccc2)cc1 | active |
| C[C@H](CO)N1C[C@H](C)[C@@H](CN(C)C(=O)c2ccccc2)OCCCC[C@H](C)Oc2ccc(NC(=O)Nc3ccccc3)cc2C1=O | inactive |
| COc1ccc(S(=O)(=O)Nc2ccc3c(c2)C(=O)N([C@@H](C)CO)C[C@H](C)[C@H](CN(C)Cc2ccncc2)O3)cc1 | inactive |
| CC(C)NC(=O)Nc1ccc2c(c1)CC(=O)N([C@@H](C)CO)C[C@@H](C)[C@@H](CN(C)Cc1ccc(Oc3ccccc3)cc1)O2 | inactive |
| C[C@@H]1CN([C@@H](C)CO)C(=O)Cc2cc(NC(=O)NC3CCCCC3)ccc2O[C@H]1CN(C)Cc1ccc(Cl)c(Cl)c1 | inactive |
| C[C@@H]1CN([C@@H](C)CO)C(=O)Cc2cc(NC(=O)Nc3cccc4ccccc34)ccc2O[C@H]1CN(C)C(=O)Nc1ccc(C(F)(F)F)cc1 | inactive |
| C[C@H]1CN([C@@H](C)CO)C(=O)c2c(c3ccccc3n2C)-c2ccccc2CO[C@H]1CN(C)C(=O)Nc1ccccc1C(F)(F)F | inactive |
| C=CCC[C@@H](Cc1ccc(F)cc1)C(=O)O[C@@H](CNC(=O)[C@@H](CC=C)CC(=O)N(CCO)Cc1ccccc1)c1ccccc1 | active |
| C[C@H]1CN([C@@H](C)CO)C(=O)c2cc(NC(=O)Cn3cnnn3)ccc2O[C@H]1CN(C)C(=O)Nc1ccc(C(F)(F)F)cc1 | inactive |

| Structure (SMILES) | cytotoxicity call |
| --- | --- |
| COc1ccc(Oc2cc(NCCC(F)(F)F)c3ncc(-c4ccc(C(=O)NC5CC5)c(C)c4)n3n2)c(F)c1F | active |
| O=C(CCCCCNC(=O)OCc1ccc(CN(C(=O)Nc2ccccc2)[C@@H](Cc2ccccc2)Cn2cc(-c3ccccn3)nn2)cc1)NO | inactive |
| C=CCC[C@@H](Cc1ccc(F)cc1)C(=O)OC[C@H](Cc1c[nH]c2ccccc12)NC(=O)[C@H](CC=C)CC(=O)N(CCO)Cc1ccccc1 | inactive |
| C[C@@H]1CN([C@H](C)CO)C(=O)c2cc(NC(=O)Nc3ccc(C(F)(F)F)cc3)ccc2O[C@@H](C)CCCCO[C@H]1CN(C)Cc1ccccc1 | active |
| O=C1C=CC(O)(/C=C/C(=O)O[C@@H]2[C@@H](O)[C@H](Oc3ccc(O)cc3)O[C@H](CO)[C@H]2O)C=C1 | inactive |
| COc1c(-c2coc3cc4c(cc3c2=O)CC(O)C(C)(C)O4)ccc2c1C=CC(C)(C)O2 (configuration not stated) | active |
| CC1CC(OC(=O)C(O)c2ccccc2)CC(C)(C)C1 (configuration not stated) | inactive |
| COc1ccc(S(=O)(=O)Nc2ccc3c(c2)C(=O)N([C@@H](C)CO)C[C@H](C)[C@H](CN(C)S(=O)(=O)c2ccccc2)O3)cc1 | inactive |
| C[C@@H]1CN([C@H](C)CO)C(=O)c2cccc(NC(=O)C3CCCCC3)c2O[C@H]1CN(C)Cc1ccc(Oc2ccccc2)cc1 | inactive |
| COc1ccc(NC(=O)Nc2cccc3c2O[C@@H](CN(C)S(=O)(=O)c2cn(C)cn2)[C@@H](C)CN([C@@H](C)CO)C3=O)cc1 | inactive |
| NS(=O)(=O)c1ccc2c(c1)COC2 | inactive |
| CC(C)NC(=O)Nc1ccc2c(c1)C(=O)N([C@@H](C)CO)C[C@@H](C)[C@H](CN(C)Cc1ccc(Cl)c(Cl)c1)OCCCC[C@@H](C)O2 | inactive |
| COc1ccc(C#Cc2ccc([C@H]3[C@@H](CO)N4CCCCN(S(=O)(=O)c5cn(C)cn5)C[C@@H]34)cc2)cc1 | inactive |
| O=C1CN(S(=O)(=O)Cc2ccccc2)C[C@@H]2[C@@H](c3ccc(C#Cc4cccc(F)c4)cc3)[C@H](CO)N12 | active |
| COc1ccc(S(=O)(=O)N(C)C[C@@H]2OCCCC[C@@H](C)Oc3ccc(NS(=O)(=O)c4cn(C)cn4)cc3C(=O)N([C@@H](C)CO)C[C@H]2C)cc1 | inactive |
| COc1ccc(S(=O)(=O)Nc2ccc3c(c2)CC(=O)N([C@@H](C)CO)C[C@@H](C)[C@H](CN(C)Cc2ccc(-c4ccccc4)cc2)O3)cc1 | inactive |
| Cc1cccc([C@@H](N)c2nccn2C)c1 | inactive |
| Cc1noc(C)c1NC(=O)N(C)C[C@@H]1Oc2ccc(NC(=O)CCCN(C)C)cc2C(=O)N([C@@H](C)CO)C[C@H]1C | inactive |
| C[C@H]1CCCCO[C@@H](CN(C)Cc2ccc(C(F)(F)F)cc2)[C@@H](C)CN([C@@H](C)CO)C(=O)c2cc(NC(=O)NC3CCCCC3)ccc2O1 | active |
